{
  "source": "the supplement of paper PMC7858590",
  "note": "Several values for one entry are separate records, joined by “and”; a condition that tells them apart may be missing. Equal values may be shown once.",
  "data": [
    {"test_system": "human monocyte-derived macrophages (polarized)", "assay": "cell shape (eccentricity) Z-score vs DMSO control; higher = more elongated, M2-like morphology", "details": "5 µM; 24 h; macrophage state: M1-polarized (IFNg + TNFa), cytokines present during treatment", "description": "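Primary-screen hits were rescreened on polarized hMDMs with the differentiating cytokines (IL-4 + IL-13 or IFNg + TNFa) kept in the medium during treatment with compound at 5 uM for 24 h. The eccentricity Z-score vs DMSO wells is averaged over experiments.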", "values": [
      {"smiles": "COc1cc(Nc2ncc(F)c(Nc3ccc4c(n3)NC(=O)C(C)(C)O4)n2)cc(OC)c1OC", "cell shape (Z-score)": -14.9},
      {"smiles": "NC(=O)Nc1cc(-c2cccc(F)c2)sc1C(=O)N[C@H]1CCCNC1", "cell shape (Z-score)": 7.81},
      {"smiles": "O=C(c1ccc(/C=C/c2n[nH]c3ccccc23)cc1)N1CCNCC1", "cell shape (Z-score)": 28.4},
      {"smiles": "CCCCOC(=O)c1ccc(N)cc1", "cell shape (Z-score)": -0.788},
      {"smiles": "CC(C)n1cnc2c(NCc3ccccc3)nc(NCCO)nc21", "cell shape (Z-score)": 0.237},
      {"smiles": "CCCCCCN(CCCCCC)C(=O)Cc1c(-c2ccc(F)cc2)[nH]c2ccccc12", "cell shape (Z-score)": -4.11},
      {"smiles": "CCN(CC)CCNC(=O)c1c(C)[nH]c(/C=C2\\C(=O)Nc3ccc(F)cc32)c1C", "cell shape (Z-score)": "8.79 and 5.25"},
      {"smiles": "COc1cc2c(Oc3ccc4[nH]c(C)cc4c3F)ncnc2cc1OCCCN1CCCC1", "cell shape (Z-score)": 12.3},
      {"smiles": "CC[C@H](Nc1ncnc2[nH]cnc12)c1nc2cccc(F)c2c(=O)n1-c1ccccc1", "cell shape (Z-score)": -16.8},
      {"smiles": "C[C@H](CO)N1C[C@H](C)[C@H](CN(C)C(=O)Nc2cc(F)ccc2F)Oc2cc(C#CC3CCCC3)ccc2S1(=O)=O", "cell shape (Z-score)": -2.86},
      {"smiles": "Cc1c(NC(=O)c2cccnc2)c(=O)n(-c2ccccc2)n1C", "cell shape (Z-score)": 1.43},
      {"smiles": "Cc1onc(-c2ccccc2)c1-c1ccc(S(N)(=O)=O)cc1", "cell shape (Z-score)": 7.67},
      {"smiles": "CN(C)CC[C@H](CSc1ccccc1)Nc1ccc(S(=O)(=O)NC(=O)c2ccc(N3CCN(Cc4ccccc4-c4ccc(Cl)cc4)CC3)cc2)cc1[N+](=O)[O-]", "cell shape (Z-score)": 0.862},
      {"smiles": "CC1(C)CCC(c2ccc(Cl)cc2)=C(CN2CCN(c3ccc(C(=O)NS(=O)(=O)c4ccc(N[C@H](CCN5CCOCC5)CSc5ccccc5)c(S(=O)(=O)C(F)(F)F)c4)cc3)CC2)C1", "cell shape (Z-score)": 4.31},
      {"smiles": "CCn1c(=O)c2c(nc(/C=C/c3ccc(OC)c(OC)c3)n2C)n(CC)c1=O", "cell shape (Z-score)": 3.19},
      {"smiles": "O=c1cc(-c2cccc3c2Sc2ccccc2S3)oc(N2CCOCC2)c1", "cell shape (Z-score)": -7.49},
      {"smiles": "C=C1CC[C@@H]2[C@](C)(CO[C@@H]3O[C@H](CO)[C@@H](O)[C@H](O)[C@H]3O)CCC[C@@]2(C)[C@@H]1CCC1=CCOC1=O", "cell shape (Z-score)": -4.62},
      {"smiles": "CCN(CC)CCOc1ccc2c(c1)C(=O)c1cc(OCCN(CC)CC)ccc1-2", "cell shape (Z-score)": -4.84},
      {"smiles": "CC(C)C[C@@H](C=O)NC(=O)[C@H](CC(C)C)NC(=O)[C@H](CC(C)C)NC(=O)OCc1ccccc1", "cell shape (Z-score)": 4.21}
    ]}
  ]
}
